# Laboratory results published in PubChem BioAssay (Tox21).
# Where “and” joins values, the source holds several entries; their conditions need not be identical. Equal values may be shown once. Records with an inconclusive call do not appear. Where a call stands in place of a potency, no number is given. More than one record can exist for a structure, and the calls need not agree. Calls of active or inactive are those of the source. Unless noted, the call rests on the fitted dose curve.
# Legend:
# [1] = Nuclear factor erythroid 2-related factor 2/antioxidant responsive element (Nrf2/ARE) small molecule agonists: qHTS cell viability counter screen in human keratinocytes (AID 1919968; active means well fitted curve in the direction sought with a large enough effect in the repeat runs; an effect the other way counts as inactive or inconclusive; further: nearly all actives have a fitted effect of over 55% in size; further: potency means the concentration at half of the fitted maximal effect); details: KeratinoSens HaCaT ARE cells viability, CellTiter-Fluor, 24 h; series mostly up to 92.4 µM
# How it was run: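 Seed 1,500 KeratinoSens cells per well, then incubate 5 h at 37 C/5% CO2. Add compounds in DMSO and incubate 23 h. Add CellTiter-Fluor, wait 1 h and read fluorescence.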
# [2] = Nuclear factor erythroid 2-related factor 2/antioxidant responsive element (Nrf2/ARE) small molecule agonists: luciferase reporter gene qHTS assay in human keratinocytes (AID 1919969); details: KeratinoSens HaCaT ARE-luciferase, luminescence, 24 h; series mostly up to 92.4 µM; further: nearly all actives have a fitted effect of over 35% in size; further: potency means the concentration at half of the fitted maximal effect
# [3] = biological target: Gonadotropin-releasing hormone receptor (Homo sapiens) (UniProt P30968); experiment: Human gonadotropin-releasing hormone receptor (GnRHR) small molecule agonists, calcium flux assay in GnRHR-HEK293 cells (AID 1920063); details: calcium flux fluorescence, agonist mode; series mostly up to 57.6 µM; further: nearly all actives have a fitted effect of over 35% in size
# Sequence of Gonadotropin-releasing hormone receptor (Homo sapiens) (P30968 whole entry, looked up): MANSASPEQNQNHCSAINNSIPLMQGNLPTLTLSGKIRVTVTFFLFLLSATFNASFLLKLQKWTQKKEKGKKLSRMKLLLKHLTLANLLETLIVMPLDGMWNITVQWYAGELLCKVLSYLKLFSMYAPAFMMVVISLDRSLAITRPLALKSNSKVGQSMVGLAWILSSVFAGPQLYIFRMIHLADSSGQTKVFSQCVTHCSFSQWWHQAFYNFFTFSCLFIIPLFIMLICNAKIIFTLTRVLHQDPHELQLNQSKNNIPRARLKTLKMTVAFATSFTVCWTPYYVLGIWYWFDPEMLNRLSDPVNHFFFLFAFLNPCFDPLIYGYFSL
# How it was run: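 Cells: HEK293 stably expressing human GnRHR. Steps: overnight (18 h) culture, 1 h calcium dye loading at 37 C, compound addition, kinetic fluorescence read at 480/540 nm. Each compound tested at 15 concentrations in triplicate.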
# [4] = biological target: KiSS-1 receptor (Homo sapiens) (UniProt Q969F8); experiment: Human kisspeptin (KISS1R) small molecule agonists, calcium flux assay in KISS1R-HEK293 cells (AID 1920064; active means well fitted curve in the direction sought with a large enough effect in the repeat runs; an effect the other way counts as inactive or inconclusive); details: KISS1R-HEK293, calcium flux fluorescence, agonist; series mostly up to 76.8 µM
# Sequence of KiSS-1 receptor (Homo sapiens) (Q969F8 whole entry, looked up): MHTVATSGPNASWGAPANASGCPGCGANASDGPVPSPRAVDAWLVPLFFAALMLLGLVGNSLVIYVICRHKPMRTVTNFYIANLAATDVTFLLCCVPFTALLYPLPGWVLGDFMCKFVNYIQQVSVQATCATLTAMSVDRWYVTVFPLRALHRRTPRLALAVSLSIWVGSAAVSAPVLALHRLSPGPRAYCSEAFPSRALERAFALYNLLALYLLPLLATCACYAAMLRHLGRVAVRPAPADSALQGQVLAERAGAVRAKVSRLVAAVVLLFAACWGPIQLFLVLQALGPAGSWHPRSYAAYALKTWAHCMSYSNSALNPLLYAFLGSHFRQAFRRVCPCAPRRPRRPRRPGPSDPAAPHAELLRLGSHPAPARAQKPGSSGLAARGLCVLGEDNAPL
# How it was run: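 Cells plated and incubated 18 h; dye added, 1 h at 37 C; compounds in DMSO pinned in; signal read at 480/540 nm every second for 3 min. Each compound tested at 15 concentrations in triplicate.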
# [5] = G protein-coupled receptor (GPCR) small molecule agonists, calcium flux assay: HEK293 wild type cell line counter screen (AID 1920065); details: HEK293 WT calcium flux, fluorescence, agonist mode; series mostly up to 57.6 µM
# How it was run: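 Counter-screen of the Tox21 10K library for non-specific calcium release: dye-loaded cells received compounds in DMSO and were monitored by kinetic fluorescence (480/540 nm, 3 min). Fifteen concentrations, run in triplicate.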
# [6] = p53 small molecule agonists, cell-based qHTS assay with rat liver microsomes (AID 1963578); details: HCT-116 p53RE-bla, beta-lactamase ratio, 16 h; series mostly up to 66 µM
# How it was run: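 Quantitative HTS of the Tox21 10K library: p53RE-bla cells, rat liver microsomes plus NADPH at 0.5 mg/mL final each, 16 h at 37 C, beta-lactamase fluorescence detection.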
# [7] = p53 small molecule agonists, cell-based qHTS assay with human liver microsomes: qHTS cell viability counter screen (AID 1963579); details: p53RE-bla HCT-116 viability, ATP luminescence, 16 h, HLM; series mostly up to 66 µM; further: nearly all actives have a fitted effect of over 45% in size
# How it was run: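 Viability of p53RE-bla cells is measured as CellTiter-Glo luminescence following a 16 h, 37 C incubation with compound, liver microsomes from human donors and NADPH.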
# [8] = p53 small molecule agonists, cell-based qHTS assay with rat liver microsomes: qHTS cell viability counter screen (AID 1963580); details: p53RE-bla HCT-116 + rat microsomes, ATP viability, 16 h; series mostly up to 66 µM; further: nearly all actives have a fitted effect of over 45% in size
# How it was run: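 p53RE-bla HCT-116 cells were exposed 16 h at 37 C to compounds with rat liver microsomes (0.5 mg/mL) and NADPH (0.5 mg/mL). Viability was measured in the same wells as ATP content by CellTiter-Glo luminescence.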
# [9] = p53 small molecule agonists, cell-based qHTS assay (AID 1963582; active means well fitted activation curve with a large enough effect in the signal ratio in the repeat runs, not every such curve was filed as active; the % refers to the signal ratio); details: HCT-116 p53RE-bla reporter, beta-lactamase FRET ratio, 16 h; series mostly up to 66 µM
# How it was run: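 Quantitative HTS in p53RE-bla cells: after a 5 h settling period, compounds delivered in DMSO were left on cells for 16 h at 37 C, and reporter induction was measured as fluorescence following 2 h substrate loading.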
# [10] = biological target: 5-hydroxytryptamine receptor 2A (Homo sapiens) (UniProt P28223); experiment: 5-hydroxytryptamine receptor 2A (HTR2A) small molecule antagonists, cell-based qHTS assay (AID 1963586); details: HTR2A-CHO cells, DOI-induced calcium flux, fluorescence; series mostly up to 61.5 µM; further: nearly all actives have a fitted effect of over 45% in size
# Sequence of 5-hydroxytryptamine receptor 2A (Homo sapiens) (P28223 whole entry, looked up): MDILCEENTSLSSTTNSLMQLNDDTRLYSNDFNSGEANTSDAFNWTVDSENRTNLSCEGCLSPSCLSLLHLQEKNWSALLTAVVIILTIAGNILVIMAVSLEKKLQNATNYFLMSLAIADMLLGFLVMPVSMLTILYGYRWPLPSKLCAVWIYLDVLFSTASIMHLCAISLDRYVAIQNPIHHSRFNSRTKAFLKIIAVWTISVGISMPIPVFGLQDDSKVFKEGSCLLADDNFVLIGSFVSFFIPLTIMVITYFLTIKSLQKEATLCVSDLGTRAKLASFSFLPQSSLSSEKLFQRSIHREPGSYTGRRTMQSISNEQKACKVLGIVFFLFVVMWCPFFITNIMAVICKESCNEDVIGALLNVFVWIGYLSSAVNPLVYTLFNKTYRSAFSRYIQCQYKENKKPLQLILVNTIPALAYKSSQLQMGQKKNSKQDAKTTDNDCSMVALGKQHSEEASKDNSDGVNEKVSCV
# How it was run: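 Antagonist-mode intracellular calcium assay: DOI (4 nM) added after 5 min compound pre-incubation at room temperature to dye-loaded HTR2A-CHO cells. Fluorescence followed for 3 min, sampled every second.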
# [11] = biological target: 5-hydroxytryptamine receptor 2A (Homo sapiens) (UniProt P28223); experiment: 5-hydroxytryptamine receptor 2A (HTR2A) small molecule agonists, cell-based qHTS assay (AID 1963587); details: HTR2A-CHO cells, calcium flux fluorescence, agonist mode; series mostly up to 76.8 µM; further: nearly all actives have a fitted effect of over 30% in size
# How it was run: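 CHO cells stably expressing human HTR2A, plated 18 h, loaded with calcium dye 1 h at 37 C. Agonist mode: compounds added and intracellular calcium fluorescence recorded kinetically for 2 min at 1 sec intervals.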
# [12] = biological target: Muscarinic acetylcholine receptor M1 (Homo sapiens) (UniProt P11229); experiment: Cholinergic receptor muscarinic 1 (CHRM1) small molecule antagonists, cell-based qHTS assay (AID 1963588); details: CHRM1-CHO antagonist mode, calcium flux fluorescence; series mostly up to 61.5 µM; further: nearly all actives have a fitted effect of over 40% in size
# Sequence of Muscarinic acetylcholine receptor M1 (Homo sapiens) (P11229 whole entry, looked up): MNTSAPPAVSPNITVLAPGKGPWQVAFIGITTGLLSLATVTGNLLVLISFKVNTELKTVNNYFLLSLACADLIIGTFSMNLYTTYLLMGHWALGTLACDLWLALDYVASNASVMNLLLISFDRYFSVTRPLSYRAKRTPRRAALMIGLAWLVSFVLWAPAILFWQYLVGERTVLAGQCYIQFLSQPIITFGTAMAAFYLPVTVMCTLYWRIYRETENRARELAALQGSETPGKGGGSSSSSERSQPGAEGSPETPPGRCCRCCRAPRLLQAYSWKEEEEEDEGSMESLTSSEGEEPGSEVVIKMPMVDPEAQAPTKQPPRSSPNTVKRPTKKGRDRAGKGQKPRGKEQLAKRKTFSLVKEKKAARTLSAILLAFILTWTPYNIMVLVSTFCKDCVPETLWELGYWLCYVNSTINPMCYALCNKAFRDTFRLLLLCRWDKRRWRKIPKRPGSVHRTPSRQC
# How it was run: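 CHRM1-CHO calcium-flux assay, antagonist mode. Cells were seeded 18 h, dye-loaded 1 h at 37 C and given compound for 5 min at RT, then acetylcholine was added at 50nM. FDSS fluorescence was read 3 min; 15 concentrations, three runs.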
# [13] = biological target: Muscarinic acetylcholine receptor M1 (Homo sapiens) (UniProt P11229); experiment: Cholinergic receptor muscarinic 1 (CHRM1) small molecule agonists, cell-based qHTS assay (AID 1963589); details: CHRM1-CHO cells, agonist mode, calcium flux fluorescence; series mostly up to 76.8 µM; further: nearly all actives have a fitted effect of over 35% in size
# How it was run: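 Agonist-mode qHTS in CHO cells stably carrying human muscarinic M1. Intracellular calcium is tracked by fluorescence every second after compound transfer; each compound runs at 15 concentrations in three independent runs.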
# [14] = cAMP Responsive Elements (CRE) small molecule agonists, cell-based qHTS assay (AID 1963590); details: CRE-bla HEK293T, beta-lactamase FRET ratio, 3 h; series mostly up to 92.4 µM
# How it was run: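 Agonist mode qHTS in CRE-bla HEK 293T cells: compounds dosed from DMSO for 3 h at 37 C/5% CO2, followed by LiveBLAzer B/G FRET substrate for 2 h at room temperature.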
# [15] = cAMP Responsive Elements (CRE) small molecule antagonists, cell-based qHTS assay (AID 1963591; active means well fitted inhibition curve with a large enough effect in the signal ratio in the repeat runs, not every such curve was filed as active; the % refers to the signal ratio); details: CRE-bla HEK293T, beta-lactamase FRET ratio; series mostly up to 92.4 µM
# How it was run: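 Antagonist mode: test compounds are co-incubated with the adenylyl cyclase activator NKH477 (0.25 uM final) on CRE-bla HEK293T cells for 3 h at 37 °C, followed by LiveBLAzer substrate loading.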
# [16] = biological target: Beta-2 adrenergic receptor (Homo sapiens) (UniProt P07550); experiment: Adrenergic beta2 receptor (ADRB2) small molecule antagonists, cell-based qHTS assay (AID 1963592); details: CHO-ADRB2 cells, isoproterenol-stimulated cAMP HTRF ratio, 0.5 h; series mostly up to 92.4 µM; further: nearly all actives have a fitted effect of over 50% in size; further: potency means the concentration at half of the fitted maximal effect
# Sequence of Beta-2 adrenergic receptor (Homo sapiens) (P07550 whole entry, looked up): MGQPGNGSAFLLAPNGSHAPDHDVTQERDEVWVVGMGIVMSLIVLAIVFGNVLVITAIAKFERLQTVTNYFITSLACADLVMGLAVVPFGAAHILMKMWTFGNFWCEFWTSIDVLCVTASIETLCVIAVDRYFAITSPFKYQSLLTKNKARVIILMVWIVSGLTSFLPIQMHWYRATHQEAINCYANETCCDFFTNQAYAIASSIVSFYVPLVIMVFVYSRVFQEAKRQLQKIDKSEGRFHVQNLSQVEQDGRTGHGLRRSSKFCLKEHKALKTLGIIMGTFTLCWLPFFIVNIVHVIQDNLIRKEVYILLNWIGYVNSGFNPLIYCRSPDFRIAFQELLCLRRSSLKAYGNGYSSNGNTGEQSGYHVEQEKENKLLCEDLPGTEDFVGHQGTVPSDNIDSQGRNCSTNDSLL
# How it was run: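 Cells (CHO, stable ADRB2 overexpression) incubated 18-20hr at 37C; compounds added from DMSO; agonist mix (1nM isoproterenol, 100uM IBMX, 25uM Ro-20-1724) added; 0.5hr RT; d2-cAMP and anti-cAMP-cryptate added; 1hr RT; 665/615 nm read.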
# [17] = biological target: D(2) dopamine receptor (Homo sapiens) (UniProt P14416); experiment: Dopamine D2 receptor (DRD2) small molecule agonists, cell-based qHTS assay (AID 1963594); details: HEK293-DRD2 cAMP HTRF, agonist mode, 30 min; series mostly up to 92.4 µM; further: nearly all actives have a fitted effect of over 35% in size
# Sequence of D(2) dopamine receptor (Homo sapiens) (P14416 whole entry, looked up): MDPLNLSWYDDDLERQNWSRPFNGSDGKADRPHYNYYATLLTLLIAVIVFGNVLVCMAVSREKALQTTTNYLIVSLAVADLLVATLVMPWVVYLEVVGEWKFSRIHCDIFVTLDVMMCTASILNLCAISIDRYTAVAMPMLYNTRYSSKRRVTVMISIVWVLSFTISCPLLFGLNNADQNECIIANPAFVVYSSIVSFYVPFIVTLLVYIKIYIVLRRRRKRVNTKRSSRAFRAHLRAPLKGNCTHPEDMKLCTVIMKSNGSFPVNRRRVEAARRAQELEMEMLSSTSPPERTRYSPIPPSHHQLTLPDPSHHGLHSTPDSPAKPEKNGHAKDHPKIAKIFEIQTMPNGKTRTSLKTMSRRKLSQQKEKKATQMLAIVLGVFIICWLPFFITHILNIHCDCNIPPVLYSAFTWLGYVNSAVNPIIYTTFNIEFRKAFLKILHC
# How it was run: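 HEK293 cells stably expressing human DRD2, pre-treated with PDE inhibitor Ro20-1724 (0.1 mM final) and compound 10 min at room temperature, then stimulated with NKH477 (200nM […]) for 30 min. cAMP read by HTRF (665/620 nm).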
# [18] = p53 small molecule agonists, cell-based qHTS assay: qHTS cell viability counter screen (AID 1963581); details: p53RE-bla HCT-116 viability, ATP luminescence, 16 h; series mostly up to 66 µM; further: nearly all actives have a fitted effect of over 45% in size
# How it was run: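 Cells: HCT-116 with p53 response element-driven beta-lactamase. Treatment: 16 h, 37 C, compounds in DMSO. Read: CellTiter-Glo luminescence after 30 min RT.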
# [19] = biological target: Beta-2 adrenergic receptor (Homo sapiens) (UniProt P07550); experiment: Adrenergic beta2 receptor (ADRB2) small molecule agonists, cell-based qHTS assay (AID 1963593); details: CHO-ADRB2 cells, cAMP HTRF, 30 min; series mostly up to 92.4 µM;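 further: CHO cells stably overexpressing human ADRB2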
# How it was run: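 CHO cells stably over-expressing ADRB2 were plated overnight at 37C, then dosed with compounds plus a stimulation mix containing 100uM IBMX and 25uM Ro-20-1724 for 0.5hr at room temperature. cAMP was measured by HTRF competition, 1hr.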
# [20] = biological target: D(2) dopamine receptor (Homo sapiens) (UniProt P14416); experiment: Dopamine D2 receptor (DRD2) small molecule antagonists, cell-based qHTS assay (AID 1963595; active means well fitted inhibition curve with a large enough effect in the signal ratio in the repeat runs, with a control signal flat; the % refers to the signal ratio); details: HEK293-DRD2 cAMP HTRF antagonist mode; series mostly up to 92.4 µM
# How it was run: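 HTRF cAMP read-out at 665 and 620 nm emission (340 nm excitation). Antagonist mode: compounds were tested against 12 nM quinpirole in DRD2-HEK293 cells, with 200 nM NKH477 raising cAMP and 0.1 mM Ro20-1724 blocking its breakdown.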
SMILES,Potency [1],Potency [2],Potency [3],Potency [4],Potency [5],Potency [6],Potency [7],Potency [8],Potency [9],Potency [10],Potency [11],Potency [12],Potency [13],Potency [14],Potency [15],Potency [16],Potency [17],Potency [18],Potency [19],Potency [20]
Cn1cc(-c2ccccc2)c(=O)c(-c2cccc(C(F)(F)F)c2)c1,inactive,inactive,inactive,inactive,inactive,inactive,inactive,inactive,inactive,inactive,inactive,inactive,inactive,inactive,inactive,29.9 µM (active) and inactive,inactive,,,
CCCCOC(=O)COC(=O)c1ccccc1C(=O)OCCCC,inactive,inactive,inactive,inactive,inactive,inactive,inactive,inactive,inactive,,inactive,inactive,inactive,inactive,,inactive,inactive,inactive,,
CCC(=O)Nc1ccc(Cl)c(Cl)c1,inactive,inactive,inactive,inactive,inactive,inactive,inactive,inactive,inactive,inactive,inactive,inactive,inactive,inactive,inactive,inactive,inactive,inactive,inactive,inactive
CCCBr,inactive,inactive,inactive,inactive,inactive,inactive,inactive,inactive,inactive,inactive,,,inactive,,inactive,inactive,inactive,inactive,,inactive
C[C@]12CC[C@H]3[C@@H](CCC4=CC(=O)CC[C@@H]43)[C@@H]1CC[C@@H]2O,inactive,inactive,inactive,inactive,inactive,,inactive,inactive,inactive,,,,,,inactive,inactive,inactive,inactive,inactive,
[O]=[Cr](=[O])([OH])[O][Cr](=[O])(=[O])[OH],30.9 µM (active) and 61 µM (active),inactive,inactive,inactive,inactive,,,,,inactive,inactive,inactive,inactive,inactive,,inactive,inactive,,,inactive
CC(C)CCON=O,inactive,inactive,inactive,inactive,inactive,inactive,inactive,inactive,inactive,inactive,,inactive,inactive,inactive,inactive,inactive,inactive,inactive,,inactive
C[C@]12CC[C@H]3[C@@H](CC[C@@]45O[C@@H]4C(O)=C(C#N)C[C@]35C)[C@@H]1CC[C@@H]2O,inactive,68.6 µM (active) and inactive,inactive,inactive,inactive,inactive,inactive,inactive,,inactive,inactive,inactive,,,,inactive,inactive,inactive,inactive,inactive
